High-throughput results from PubChem BioAssay.
In the library only some 9.9% were active in any assay of this set; here they are far more common.
KB-V1 MDR tox: KB-V1 MDR subline cytotoxicity | KB-V1 MDR cells viability, CellTiter-Glo, 72 h | Potency, µM (doses to about 46.1 µM), most hits filed as cytotoxic | 400,000 tested, 3.4% active; further: potency means the concentration at half of the fitted maximal effect; on the % scale 0 is the no-effect control and ±100 the full control effect; nearly all actives have a fitted effect of over 60% in size
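KB-V1 cells (P-gp-expressing MDR subline of KB-3-1) in phenol-red-free DMEM with 10% FBS were exposed to library compounds over a concentration series for 72 h at 37 degrees C. Viability read by CellTiter-Glo luminescence; concentration-effect curves fitted after normalization.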
SW480 rerep: induces DNA re-replication in SW480 colon adenocarcinoma cells; AID 624297; SW480 DNA re-replication, Hoechst DNA content imaging, 48 h; Potency, µM (doses to about 46.1 µM), without a hit: top-dose re-replication activation, usual class: activators; 340,000 tested, 1.8% active; further: potency means the concentration at half of the fitted maximal effect; % of control where 0% means no effect; nearly all actives have a fitted effect of over 55% in size
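Per well, 250 cells were exposed to pinned compound for 48 hr. Nuclear DNA was visualised with Hoechst (40 min, 37 C) and total object intensity recorded by fluorescence scanning.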
IL-1B inflam inh: inflammasome signaling inhibition, IL-1 beta readout; THP-1 LPS/ATP IL-1B secretion, AlphaLISA, 16 h; stronger effect = lower value; activity change, % at 57.5 µM; 360,000 tested, 4.7% active; in the data active means activity change below about -50%; inconclusive means mostly about -30% to -49%; further: on the % scale 0 is the no-effect control and ±100 the full control effect
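Secreted IL-1B measured by AlphaLISA bead assay after 16 h compound exposure of THP-1 cells; compounds (final up to 57.5 uM) added 1 h before LPS (250 ng/mL) and ATP (1.25 mM) stimulation; lower signal means less secretion.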
KB-3-1 cytotox: kills parental KB-3-1 adenocarcinoma cells | KB-3-1 viability, CellTiter-Glo ATP luminescence, 72 h | Potency, µM (titrated, usually from 46.1 µM), hits mostly cytotoxic | 400,000 tested, 1.4% active; further: potency means the concentration at half of the fitted maximal effect; on the % scale 0 is the no-effect control and ±100 the full control effect; nearly all actives have a fitted effect of over 60% in size
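Parental KB-3-1 viability, qHTS format: 72 h compound exposure, 37 °C; CellTiter-Glo; media-only wells and DMSO plates as controls; concentration-effect fits on corrected data.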
MCF10A rerep: induces DNA re-replication in MCF 10a normal breast cells; MCF 10A DNA re-replication, Hoechst nuclear intensity, 48 h; Potency, µM (titrated, usually from 46.1 µM), without a hit: top-dose activity, positive = re-replication, hits mostly activators; 350,000 tested, 2.9% active; further: potency means the concentration at half of the fitted maximal effect; % of control where 0% means no effect; nearly all actives have a fitted effect of over 50% in size
Starred values were filed as active, the others as inactive; i = inactive; ? = inconclusive; nt = not tested or not shown; ! = not confirmed by another sample. Unless noted, the call rests on the fitted dose curve; in most records, active means well fitted curve in the direction sought with a large enough effect; inconclusive means small, poorly fitted or top-dose-only effect, or another doubt; inactive means no such curve, though single readings can be large; an effect the other way counts as inactive or inconclusive.

SMILES | KB-V1 MDR tox | SW480 rerep | IL-1B inflam inh | KB-3-1 cytotox | MCF10A rerep
CCCCCCCCN1C(=O)[C@H](CC(=O)NCCc2ccccc2OC)C[C@@]2(C(=O)OC)CC(C)(C)CC=C12 | ? | nt | -24 | ? | nt
O=c1c2c(-c3cccs3)csc2ncn1-c1ccc(Br)cc1 | ? | -3% | -20 | i | 7%
COc1ccc(N2CCN(C3CCCN(Cc4cccc(C)c4)C3)CC2)cc1 (centres undefined) | i | 10% | -5 | ? | -2%
OC[C@H](S)CS | i | 17% | nt | ? | 9.4µM*
O=C(O)c1cc(O)ccc1N=Nc1ccccc1 | i | ? | ? | i | 23µM*
CCOc1ccc(OCc2cccc(C(=O)Nc3ccc(CN4CCCCC4)cc3)c2)cc1 | ? | ? | -100* | ? | ?
O=C(c1cccc(C(F)(F)F)c1)C1CCCN(Cc2cccc(OCCO)c2)C1 (centres undefined) | ? | 11% | -62* | ? | 0%
Oc1ccc(C[C@H]2CNC(=S)N2CC2CCCN2C[C@H](Cc2ccc(O)cc2)N2C[C@H](Cc3ccc(O)cc3)N(CC3CCCCCC3)C2=S)cc1 (some centres undefined) | ? | ? | ? | 21µM* | 10µM*
O=C(O)c1ccc(Cl)c(S(=O)(=O)N(Cc2ccccc2)c2ccccc2)c1 | i | 1% | 47 | i | 9%
CCNC(=S)Nn1cnc2ccccc21 | i | 0% | -10 | i | -2%
Cn1c(=O)n(C)c2cc(N3CCCCC3)c(NC(=O)c3c(F)cccc3F)cc21 | i | nt | nt | i | nt
Cn1ccnc1C(O)c1cc(C(C)(C)C)c(O)c(C(C)(C)C)c1 (centres undefined) | i | -2% | -93* | i | 26%
CC1=CC(C)(C)N=C(Nc2nc(C)c3cc(C)cc(C)c3n2)N1 | i | 0% | -95* | ? | 27%
CCC(=O)NCc1cc(-c2nn(C)c(=O)c3ccccc23)ccc1C | ? | 0% | 13 | i | 12%
COc1ccc(C)cc1NC(=O)Nc1cccc(C)c1 | i | -6% | 0 | i | -6%
CCCCN(CC)Cc1ccc(CNC(=S)Nc2ccc(C)cc2Cl)o1 | i | ? | -62* | i | -1%
Cc1ccsc1/C=N/NC(=O)c1ccc(Cn2cc(Br)cn2)o1 | i | -610% | 8 | i | 5%
COc1cc(/C=N/NC(=O)C2CCN(CC(O)COCc3ccccc3)CC2)ccc1O (centres undefined) | i | 8% | 22 | i | 4%
COc1ccc(-c2cc(C)no2)cc1S(=O)(=O)N1CCCCC1 | i | 3% | 11 | i | -4%
COc1ccc(C(=O)Nc2ccc3oc(-c4cccnc4)nc3c2)cc1OC | ? | -10% | ? | i | -2%
CC(C)(C)[C@@H]1CCC(=O)N(CC[C@H](N=[N+]=[N-])c2ccccc2)CC1 | 21µM*! | -1% | -24 | i | 21µM*
Cc1ccc(C)c(OCc2nnc(N)s2)c1 | i | 0.73µM* | -6 | i | ?
CN1CCc2c(sc(NC(=O)c3ccc(S(=O)(=O)N4CCCCCC4)cc3)c2C(N)=O)C1 | 21µM* | 17% | -96* | i | 16µM*
C/C(CC(=O)Nc1cccc(Cl)c1Cl)=N\NC(=O)c1ccccc1N | i | 2% | -56* | i | ?
c1cc2c3c(c1)CCC[N+]3(C1CCCCC1)CCC2 | i | nt | nt | ? | nt
COc1ccc(CNC(=O)C2CC(c3ccc(OC)cc3)=NO2)cc1 (centres undefined) | i | 4% | 9 | i | 6.5µM*
